Experimental data from PubChem BioAssay AID1159580 (chemical genetic matrix, 2015).
Among all 5,500 compounds or so, about 2,000 (36%) were called active. About 18% were inconclusive and are not listed. Rule as the data show it: active = normalized growth mostly below about 0.91 (no sharp cut-off); inconclusive = no clear call, values can overlap the other calls; inactive = mostly above about 0.92. This is one part of the list.

Assay: chemical genetic growth profiling, strain panel (AID 1159580);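 also: tested at 20 µM; growth read once vehicle control cultures reached saturation at 30 °C; 1 = growth at the plate median or of vehicle wells; lower values mean less growth of the strain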
Settings: S. cerevisiae deletion strains, growth OD

Measured: normalized growth

NC(=O)CNCCC(c1ccccc1)c1ccccc1
inactive: locus YAL040C, strain CLN3, stronger effect = lower value 0.962 | locus YCL061C, strain MRC1 (second series), stronger effect = lower value 0.987 | locus YDR363W, strain ESC2, stronger effect = lower value 0.965 | locus YER002W, strain NOP16, stronger effect = lower value 0.969 | locus YGR078C, strain PAC10, stronger effect = lower value 0.993 | locus YGR229C, strain SMI1, stronger effect = lower value 0.895 | locus YNL153C, strain GIM3, stronger effect = lower value 1.04 | locus YNL175C, strain NOP13, stronger effect = lower value 0.993 | locus YNL197C, strain WHI3, stronger effect = lower value 1.01 | locus YNL224C, strain SQS1, stronger effect = lower value 0.991 | locus YOR083W, strain WHI5 (second series), stronger effect = lower value 1.03 | locus YPL241C, strain CIN2, stronger effect = lower value 0.984
